The results in this text go back to PubChem BioAssay (NCI).

Each structure is given as a SMILES string. The panel holds about 83,000 compounds, 20% with a hit somewhere; the sample as a whole holds those more often.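 Note: values are percent growth. 100 is the growth of untreated cells, values between 100 and 0 indicate rising inhibition; between -100 and 0 indicates cell death.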 A number with no mark means an inactive call. The source made the active and inactive calls. How the source made its calls: active means growth percent below 10; inactive means the rest.

The assay relates to HL-60(TB) leukemia. Description: NCI-60 one-dose screen, 48 h (100 = growth as untreated, 0 = no growth, -100 = all killed). The settings on record: 10 µM unless noted.
For the molecule `CNc1cccc2c1C(=O)c1cccc(N)c1C2=O`, the growth is 34.4%. On to `COc1ccc(C(=O)c2sc3nc4c(cc3c2N)CCCC4)cc1OC`, for which the growth is 11.4%. With `O=C(CCl)Nc1cc(O)c2c(c1)C(=O)c1cccc(O)c1C2=O`, the growth is -44.4% (active). With `COc1ccc(-c2nc3cc(C(=O)NC4CCCCC4)ccc3n2C2CCCCC2)cc1` the figure was 79.1%; with `O=C(Nc1cccnc1Nc1ccc(Cl)cc1)c1cn(Cc2ccc(F)cc2)nn1`, 109%; with `CCCC1(c2ccccc2)NC(=O)NC1=O` (stereo not given), 144%.

On to `C1CCCCNCCC1`, for which the growth is 114%. Regarding `Cc1ccc(-c2nc(SCC(=O)N3CCN(c4cc5c(cc4F)c(=O)c(C(=O)O)cn5C4CC4)CC3)nc(Cl)c2C#N)cc1`, the growth was 101%. In the case of `CCCCCC(C)(O)C(C(=O)O)c1ccccc1` (stereo not given), the growth is 110%. Turning to `O=[N+]([O-])c1ccc(O)c(-c2nc3ccccc3s2)c1`, the growth is 52.8%. For `COc1ccc2c(c1)NC(=O)CN2c1nc(C)nc2ccccc12`, the growth is -6.18% (active). Next, `COc1ccc(-c2cc3c(oc2=O)-c2ccccc2OC3OC(C)=O)cc1` (stereo not given): 85.8%; `O=C1C2=C(CCN(Cc3ccccc3)C2)N2CCN=C2N1Cc1ccc(C(F)(F)F)cc1`: 20.4%; `Nc1ncnc2c1c(-c1ccc(Oc3ccccc3)cc1)nn2C[C@H]1SSC[C@H]1O`: -31.9% (active). Consider `C#Cc1cccc(Nc2nc3ccc([N+](=O)[O-])cc3nc2Nc2cccc(C#C)c2)c1`, for which the growth was -33.9% (active). As to `CC(C)=NNC(N)=S`, the growth was 84.7%.

Regarding `OCCN1CCN(CC/C=C2/c3ccccc3Sc3ccc(C(F)(F)F)cc32)CC1`, the growth was 73.1%. Next, `COc1ccc(-c2c(C(=O)NS(C)(=O)=O)n(Cc3cccc(C(F)(F)F)c3)c3ccccc23)cc1`: 102%. For `CCOC(=O)c1c2c(n3cccc(Cl)c13)C(=O)c1ncccc1C2=O`, the growth was 34%. Take `Fc1ccc(Nc2ccc3c(OCCCN4CCOCC4)cccc3n2)cc1F`: the growth was 85.3%. Consider `COc1ccc(Cn2cc(COc3cc(/C=C/C(=O)c4cc(OC)c(OC)c(OC)c4)ccc3OC)nn2)cc1`, for which the growth was 80.3%.

Regarding `CC(C)N=C(N)/N=C(\N)Nc1ccc2ccc3ccccc3c2c1`, the growth was -47.8% (active). Consider `CN1C(=O)N2CN3CCCN(C3)CN3C(=S)NC1C23` (stereo not given), for which the growth is 99.8%.

Take `CCN(CC)CCSCCN(CC)CC`: the growth was 100%. For the molecule `COc1ccc(Nc2ncnc3c2c(SC)nn3-c2ccccc2)cc1`, the growth was 90.5%.

`COc1ccc(-c2cc(-c3nnc(SC/C(=N\O)c4ccccc4)n3-c3ccccc3)c3ccccc3n2)cc1`: the growth was 94.3%. As for `CC(C)(C)OC(=O)N1CCc2c(sc3ncnc(N/N=C/c4ccc(Br)cc4)c23)C1`, the growth is 83.1%. With `COc1ccc(CN2c3ccccc3CCc3ccccc32)cc1F` the figure was -25.7% (active); with `COc1ccc2c(c1)C/C(=C\c1cc(-c3ccc4c(c3)OCO4)n[nH]1)C2=O`, 88.3%. For `O=C1/C(=C\c2ccccc2)CN(C(=O)c2ccccc2)C/C1=C\c1ccccc1`, the growth was 29.6%. Regarding `N#Cc1c(-c2ccccc2)nc(SCc2nnc(-c3ccc(Cl)cc3)o2)[nH]c1=O`, the growth is 92.2%. Next, `CC(OC(=O)Nc1cccc(Cl)c1)C(=O)O` (stereo not given): 90.2%. For `Cc1[nH]c(C(=O)Nc2ccccc2OC2CCNCC2)c(Cl)c1Cl`, the growth was -57.1% (active). As to `O=C1c2cccc(NCCN=Cc3ccccc3O)c2C(=O)c2c(NCCN=Cc3ccccc3O)cccc21`, the growth was 31.6%. Take `O=C1C(Cl)=C(N/N=c2/[nH][nH]/c(=N/NC3=C(Cl)C(=O)c4ccccc4C3=O)c3ccccc23)C(=O)c2ccccc21`: the growth was 39.5%. With `COc1cc(C2c3cc4c(cc3C(OC(=O)C[n+]3ccccc3)C3COC(=O)C23)OCO4)cc(OC)c1OC` (stereo not given) the figure was -32.5% (active); with `CCOc1ccc(C(=O)O)cc1`, 103%. Next, `COc1ccccc1N(C(C)=O)C1=C(Cl)C(=O)c2ccccc2C1=O`: -27.5% (active); `FC(F)(F)c1cccc(CNC2CCN(CCc3ccccc3)CC2)c1`: 46.2%; `[Ag].[Ag].[NH-]S(=O)(=O)c1ccc(N=Nc2cc(N=Nc3ccc(S([NH-])(=O)=O)cc3)c3c(NC(=O)C(Cl)Cl)cccc3c2OC(=O)C(Cl)Cl)cc1.[c-]1nccs1.[c-]1nccs1`: 44.2%.
